# Experimental data reported in PubChem BioAssay (NCATS).
# Results filed as inconclusive are left out. Values without a mark were called inactive. Calls of active or inactive are those of the source. Calls come from the whole dose curve; as a rule, active = well fitted curve in the direction sought with a large enough effect; inconclusive = small, poorly fitted or top-dose-only effect, or another doubt; inactive = no such curve, though single readings can be large; an effect the other way counts as inactive or inconclusive.
# How the values were obtained:
# [1] = Quantitative High-Throughput drug screen in 47 multiple myeloma cell lines against the NCATS MIPE library collection: NCIH929_DSMZ cell viability assay (AID 1918978); settings: NCI-H929 myeloma viability, CellTiter-Glo ATP, 48 h; series mostly up to 45.8 µM; note: nearly all actives have a fitted effect of over 35% in size
# Outline: (§1)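 Inhibition of viability over 48 h was scored by ATP content (CellTiter-Glo) in 500-cell wells. Zero and full viability were defined by media-only and DMSO-only wells.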
# [2] = Quantitative High-Throughput drug screen in 47 multiple myeloma cell lines against the NCATS MIPE library collection: MM1S_ATCC cell viability assay (AID 1918980); settings: MM1S myeloma viability, CellTiter-Glo ATP luminescence, 48 h; series mostly up to 45.8 µM; note: nearly all actives have a fitted effect of over 45% in size
# Outline: as §1
# [3] = Quantitative High-Throughput drug screen in 47 multiple myeloma cell lines against the NCATS MIPE library collection: LP1_DSMZ cell viability assay (AID 1918982); settings: LP1 myeloma viability, CellTiter-Glo ATP luminescence, 48 h; series mostly up to 45.8 µM; note: nearly all actives have a fitted effect of over 35% in size
# Outline: as §1
# [4] = Quantitative High-Throughput drug screen in 47 multiple myeloma cell lines against the NCATS MIPE library collection: KMS34_JCRB cell viability assay (AID 1918985); settings: KMS34 myeloma viability, CellTiter-Glo ATP luminescence, 48 h; series mostly up to 45.8 µM; note: nearly all actives have a fitted effect of over 40% in size
# Outline: as §1
# [5] = Quantitative High-Throughput drug screen in 47 multiple myeloma cell lines against the NCATS MIPE library collection: OPM1_PLB cell viability assay (AID 1918989); settings: CellTiter-Glo, 48 h; series mostly up to 45.8 µM; note: nearly all actives have a fitted effect of over 40% in size
# Outline: as §1
# [6] = Quantitative High-Throughput drug screen in 47 multiple myeloma cell lines against the NCATS MIPE library collection: XG6_PLB cell viability assay (AID 1919865); settings: XG6 myeloma viability, CellTiter-Glo ATP luminescence, 48 h; series mostly up to 45.8 µM; note: nearly all actives have a fitted effect of over 40% in size
# Outline: as §1
# [7] = Quantitative High-Throughput drug screen in 47 multiple myeloma cell lines against the NCATS MIPE library collection: KMS26_JCRB cell viability assay (AID 1918975); settings: KMS26 myeloma cells viability, CellTiter-Glo ATP, 48 h; series mostly up to 45.8 µM; note: nearly all actives have a fitted effect of over 45% in size
# Outline: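 We plated 500 myeloma cells per well, pinned in MIPE 4.0 compounds, and incubated for 48 hours at 37C. ATP was then quantified with CellTiter-Glo, with DMSO and media-only wells defining 100% and 0%.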
# [8] = Quantitative High-Throughput drug screen in 47 multiple myeloma cell lines against the NCATS MIPE library collection: OCIMY1_PLB cell viability assay (AID 1918979); settings: OCI-MY1 myeloma viability, CellTiter-Glo ATP, 48 h; series mostly up to 45.8 µM; note: nearly all actives have a fitted effect of over 35% in size
# Outline: as §1
# [9] = Quantitative High-Throughput drug screen in 47 multiple myeloma cell lines against the NCATS MIPE library collection: MM1R_ATCC cell viability assay (AID 1918981); settings: MM1R multiple myeloma cells, CellTiter-Glo viability, 48 h; series mostly up to 45.8 µM; note: nearly all actives have a fitted effect of over 35% in size
# Outline: as §1
# [10] = Quantitative High-Throughput drug screen in 47 multiple myeloma cell lines against the NCATS MIPE library collection: OCIMY7_PLB cell viability assay (AID 1918987); settings: OCI-MY7 myeloma viability, CellTiter-Glo ATP, 48 h; viability (% of DMSO): at 45.8 µM (top of the series); note: nearly all actives have a fitted effect of over 65% in size
# Outline: as §1
# [11] = Quantitative High-Throughput drug screen in 47 multiple myeloma cell lines against the NCATS MIPE library collection: SKMM1_PLB cell viability assay (AID 1919863); settings: SKMM1 myeloma viability, CellTiter-Glo ATP, 48 h; viability: hits give low values; note: nearly all actives have a fitted effect of over 35% in size
# Outline: as §1
# [12] = Quantitative High-Throughput drug screen in 47 multiple myeloma cell lines against the NCATS MIPE library collection: U266_ATCC cell viability assay (AID 1919864); settings: U266 myeloma viability, CellTiter-Glo ATP luminescence, 48 h; series mostly up to 45.8 µM; note: nearly all actives have a fitted effect of over 35% in size
# Outline: as §1
# [13] = Quantitative High-Throughput drug screen in 47 multiple myeloma cell lines against the NCATS MIPE library collection: KMS28PE_JCRB cell viability assay (AID 1918983); settings: KMS28PE multiple myeloma viability, CellTiter-Glo ATP, 48 h; series mostly up to 45.8 µM; note: nearly all actives have a fitted effect of over 35% in size
# Outline: as §1
# [14] = Quantitative High-Throughput drug screen in 47 multiple myeloma cell lines against the NCATS MIPE library collection: OCIMY5_PLB cell viability assay (AID 1918988); settings: OCI-MY5 myeloma viability, ATP luminescence, 48 h; series mostly up to 45.8 µM; note: nearly all actives have a fitted effect of over 65% in size
# Outline: as §1
# [15] = Quantitative High-Throughput drug screen in 47 multiple myeloma cell lines against the NCATS MIPE library collection: MOLP8_DSMZ cell viability assay (AID 1918977); settings: MOLP8 myeloma viability, CellTiter-Glo ATP luminescence, 48 h; series mostly up to 45.8 µM; note: nearly all actives have a fitted effect of over 45% in size
# Outline: as §1
# [16] = Quantitative High-Throughput drug screen in 47 multiple myeloma cell lines against the NCATS MIPE library collection: MMM1_PLB cell viability assay (AID 1918976); settings: MMM1 myeloma cells viability, CellTiter-Glo, 48 h; series mostly up to 45.8 µM; note: nearly all actives have a fitted effect of over 35% in size
# Outline: as §1
# [17] = Quantitative High-Throughput drug screen in 47 multiple myeloma cell lines against the NCATS MIPE library collection: L363_DSMZ cell viability assay (AID 1918984); settings: L363 myeloma viability, CellTiter-Glo ATP luminescence, 48 h; viability (% of control): at 45.8 µM (top of the series); note: nearly all actives have a fitted effect of over 40% in size
# Outline: as §1
# Potency is the fitted concentration of half-maximal effect.
compound,measurement,setting,value
CC(C)(F)C[C@H](N[C@@H](c1ccc(-c2ccc(S(C)(=O)=O)cc2)cc1)C(F)(F)F)C(=O)NC1(C#N)CC1,Potency,[1],inactive
same,Potency,[2],inactive
same,Potency,[3],inactive
same,Potency,[4],inactive
same,Potency,[5],5.9 µM (active)
same,Potency,[6],inactive
COc1nccc(-c2c(-c3ccc(F)cc3)ncn2C2CCC(O)CC2)n1 (configuration not stated),Potency,[7],6.62 µM (active)
same,Potency,[8],inactive
same,Potency,[2],4.69 µM (active)
same,Potency,[9],18.7 µM (active)
same,Potency,[10],inactive
same,Potency,[5],10.5 µM (active)
same,Potency,[11],0.0296 µM (active)
same,Potency,[12],2.96 µM (active)
CC1CNc2c(cccc2S(=O)(=O)N[C@@H](CCCN=C(N)N)C(=O)N2CC[C@@H](C)C[C@@H]2C(=O)O)C1 (some centres not stated),Potency,[7],inactive
same,Potency,[8],inactive
same,Potency,[2],7.43 µM (active)
same,Potency,[3],inactive
same,Potency,[4],inactive
same,Potency,[10],inactive
same,Potency,[6],5.9 µM (active)
Cc1cnc(-c2cc(N3CCN(C(=O)CCS(C)(=O)=O)CC3)ncc2Cl)c(C)c1,Potency,[9],18.7 µM (active)
same,Potency,[3],inactive
same,Potency,[13],inactive
same,Potency,[4],inactive
same,Potency,[14],2.96 µM (active)
same,viability,[11],114%
same,Potency,[12],inactive
same,Potency,[6],14.8 µM (active)
CNC(=O)c1c(-c2ccc(F)cc2)oc2cc(N(CCO)S(C)(=O)=O)c(C3CC3)cc12,Potency,[8],18.7 µM (active)
same,Potency,[6],18.7 µM (active)
CN(C)CCOc1cc(-c2cn[nH]c2)ccc1NC(=O)C1COc2ccccc2O1 (configuration not stated),Potency,[15],inactive
same,Potency,[8],inactive
same,Potency,[9],13.2 µM (active)
same,Potency,[13],13.2 µM (active)
same,Potency,[4],9.35 µM (active)
same,viability,[11],131%
CN(C)c1ccccc1CN1CCCN(Cc2ccccc2N(C)C)C1c1ccncc1,Potency,[16],16.6 µM (active)
same,Potency,[15],18.7 µM (active)
same,Potency,[1],14.8 µM (active)
same,Potency,[9],18.7 µM (active)
same,Potency,[13],23.5 µM (active)
same,Potency,[14],20.9 µM (active)
same,Potency,[5],20.9 µM (active)
same,Potency,[11],20.9 µM (active)
same,Potency,[12],14.8 µM (active)
same,Potency,[6],16.6 µM (active)
Cc1cnc(CNC(=O)c2c(=O)c3ccc(N4CCCN(C)CC4)nc3n3c2sc2ccccc23)cn1,Potency,[16],9.11 µM (active)
same,Potency,[15],9.11 µM (active)
same,Potency,[2],2.88 µM (active)
same,Potency,[9],7.24 µM (active)
same,Potency,[13],12.9 µM (active)
same,Potency,[14],10.2 µM (active)
same,Potency,[5],inactive
same,Potency,[11],5.75 µM (active)
same,Potency,[12],1.82 µM (active)
same,Potency,[6],5.12 µM (active)
COc1cc([C@@H]2c3cc4c(cc3[C@@H](O[C@@H]3O[C@@H]5CO[C@@H](C)O[C@@H]5[C@H](O)[C@@H]3O)[C@H]3COC(=O)[C@H]23)OCO4)cc(OC)c1O,Potency,[15],inactive
same,Potency,[8],inactive
same,Potency,[2],0.264 µM (active)
same,Potency,[9],0.372 µM (active)
same,Potency,[4],4.18 µM (active)
same,Potency,[14],14.8 µM (active)
same,Potency,[5],14.8 µM (active)
COc1ccc(-c2oc3c(CC=C(C)C)c(O)cc(O)c3c(=O)c2O)cc1,Potency,[16],20.9 µM (active)
same,Potency,[1],10.5 µM (active)
same,Potency,[8],inactive
same,Potency,[9],20.9 µM (active)
same,Potency,[10],5.9 µM (active)
same,Potency,[14],14.8 µM (active)
same,Potency,[5],inactive
same,Potency,[11],20.9 µM (active)
same,Potency,[12],16.6 µM (active)
same,Potency,[6],6.62 µM (active)
C[C@]12CCC3=C4CCC(=O)C=C4CC[C@@H]3[C@H]1CC[C@@]2(O)CC#N,Potency,[7],inactive
same,Potency,[8],inactive
same,Potency,[2],inactive
same,Potency,[3],inactive
same,Potency,[13],inactive
same,viability,[11],162%
same,Potency,[12],inactive
Nc1ccc(-c2ccc3ncc4ccc(=O)n(-c5cccc(C(F)(F)F)c5)c4c3c2)cn1,Potency,[16],0.0066 µM (active)
same,Potency,[8],0.0235 µM (active)
same,Potency,[2],0.0105 µM (active)
same,Potency,[13],0.0166 µM (active)
same,Potency,[4],0.0066 µM (active)
same,Potency,[10],0.0209 µM (active)
same,Potency,[14],0.0332 µM (active)
same,Potency,[11],0.0053 µM (active)
same,Potency,[12],0.372 µM (active)
CN(C)c1ccc(-c2nc3ncc(Cl)c(N4CCN(CC(=O)Nc5nccs5)CC4)c3[nH]2)cc1,Potency,[16],9.35 µM (active)
same,Potency,[1],inactive
same,Potency,[9],3.72 µM (active)
same,Potency,[3],inactive
same,Potency,[13],5.26 µM (active)
same,Potency,[17],inactive
same,Potency,[4],2.96 µM (active)
same,Potency,[10],1.66 µM (active)
same,Potency,[14],5.26 µM (active)
same,Potency,[5],1.87 µM (active)
same,Potency,[11],14.8 µM (active)
same,Potency,[12],2.96 µM (active)
same,Potency,[6],2.64 µM (active)
CC(C)C[C@H](NC(=O)c1cc2ccccc2s1)C(=O)N1CCN(C(=O)[C@H](CO)NS(=O)(=O)c2ccc(Cl)cc2Cl)CC1,Potency,[16],18.7 µM (active)
same,Potency,[1],26.4 µM (active)
same,Potency,[2],23.5 µM (active)
same,Potency,[9],18.7 µM (active)
same,Potency,[3],26.4 µM (active)
same,Potency,[13],23.5 µM (active)
same,Potency,[10],23.5 µM (active)
same,Potency,[14],20.9 µM (active)
same,Potency,[5],20.9 µM (active)
C[C@H]1O[C@@H](n2cc(F)c(=O)[nH]c2=O)[C@H](O)[C@H]1O,Potency,[1],inactive
same,Potency,[8],inactive
same,Potency,[13],inactive
same,Potency,[6],inactive
CC1=C[C@@H]2[C@@H]([C@@H](O)C[C@@]3(C)[C@H]2C[C@@H](C)[C@]3(O)C(=O)CO)[C@@]2(C)Cc3cnn(-c4ccccc4)c3C=C12,Potency,[16],20.9 µM (active)
same,Potency,[8],23.5 µM (active)
same,Potency,[2],0.0083 µM (active)
same,Potency,[9],20.9 µM (active)
same,Potency,[17],0.0332 µM (active)
same,Potency,[4],23.5 µM (active)
same,Potency,[10],9.35 µM (active)
same,Potency,[14],1.87 µM (active)
same,Potency,[11],18.7 µM (active)
same,Potency,[12],20.9 µM (active)
same,Potency,[6],20.9 µM (active)
